Assay outcomes from PubChem.
KB-V1 MDR tox: kills drug-selected multidrug resistant KB-V1 cells; KB-V1 MDR cells viability, CellTiter-Glo, 72 h; 400,000 tested, 3.4% active; Potency, µM (top dose mostly 46.1 µM), most hits filed as cytotoxic; AID 1347076; further: nearly all actives have a fitted effect of over 60% in size
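Readout: CellTiter-Glo luminescence, 10 min after addition. Cells: KB-V1 MDR subline, 72 h at 37 degrees C with compound. Analysis: corrected, normalized data fitted to concentration-effect curves.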
HT1080NT lethal: kills 2HG-producing HT-1080-NT fibrosarcoma cells. HT-1080-NT fibrosarcoma viability, CellTiter-Glo ATP luminescence, 48 h. Potency, µM (highest dose often 46.1 µM), for inactives: at the top dose activity, negative = less viability, most hits filed as cytotoxic. 360,000 tested, 1.6% active. AID 686970;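 further: NT is the 2HG producing partner of a matched IDH1 knockdown line; 0% = DMSO-treated cells and -100% = media-only wells without cells; nearly all actives have a fitted effect of over 55% in size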
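HT-1080-NT; 750 cells/well; 5% FBS RPMI; 48 h compound, 37 degrees C; CellTiter-Glo luminescence; curve fitting and curve-class assignment.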
KB-3-1 tox: kills parental KB-3-1 adenocarcinoma cells | 400,000 tested, 1.4% active | KB-3-1 viability, CellTiter-Glo ATP luminescence, 72 h | Potency, µM (series often up to 46.1 µM), most hits filed as cytotoxic; further: nearly all actives have a fitted effect of over 60% in size
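Cytotoxicity in the drug-sensitive parental line KB-3-1 was scored as loss of CellTiter-Glo luminescence following 72 h incubation with compound. Values come from curve fitting of normalized concentration-response data.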
HT1080 IDH1KD tx: kills HT-1080 cells with IDH1 knockdown; HT-1080 IDH1 knockdown viability, ATP luminescence, 48 h; Potency, µM (top dose mostly 46.1 µM), for inactives: at the top dose activity, negative = toxicity, usual class: cytotoxic; 360,000 tested, 2% active; AID 686971;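 further: 0% = DMSO wells and -100% = cell-free medium wells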
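Using the IDH1-knockdown HT-1080 line run in the same batch and compound series as the NT line, viability after 48 h at 37 °C was determined by CellTiter-Glo luminescence and expressed as % activity.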
* marks the source's active call; other numbers are inactive results; i = inactive; ? = inconclusive; nt = no result given; [ ] = another dose, or the depositor's remark. The list is not random: actives were taken first. Their share in the collection is about 5.7%. The call rests on the fitted dose curve; in most records, active means well fitted curve in the direction sought with a large enough effect; inconclusive means small, poorly fitted or top-dose-only effect, or another doubt; inactive means no such curve, though single readings can be large; an effect the other way counts as inactive or inconclusive. Unless noted, on the % scale 0 is the no-effect control and ±100 the full control effect; potency means the concentration at half of the fitted maximal effect.

SMILES	KB-V1 MDR tox	HT1080NT lethal	KB-3-1 tox	HT1080 IDH1KD tx
CC(=O)Nc1ccc(/C=C2\CCc3ccccc3C2=O)cc1	?	23.1µM*	i	?
CCCc1cc(=O)oc2c(C)c(OS(C)(=O)=O)ccc12	?	1.3%	i	0.7%
COC(=O)C1(c2ccccc2)NC(c2cccs2)C2C(=O)N(c3ccccc3)C(=O)C21 (stereo not drawn)	23.1µM*	4.6%	?	-11.1%
[O-][N+]12CCCc3cccc(c31)CCC2	i	nt	i	nt
CCCc1nnc(NC(=O)c2cc(=O)c3ccccc3o2)s1	i	nt	i	nt
CC(C)Oc1ccc(C(CC(=O)NCc2ccco2)c2ccccc2)cc1 (stereo not drawn)	20.6µM*	-17.0%	i	3.0%
O=C(NCCc1nc2ccccc2[nH]1)c1ccc([N+](=O)[O-])cc1	i	8.3%	i	0.0%
COc1ccc(CCNC(=O)CSc2nnc(-c3ccccc3)o2)cc1OC	20.6µM*	-7.0%	i	2.3%
Cc1ccccc1OCC(=O)NCc1ccccc1	i	4.3%	i	13.1%
Nc1nc2ccccc2cc1C(=O)NCCCCc1ccccc1	2.59µM*	?	i	?
CCCCCCCCCC[n+]1cccc(Br)c1	i	nt	?	nt
CCOC(=O)c1[nH]c2cc(OC)c(OC)cc2c1NC(=O)c1ccc2c(c1)OCO2	i	?	i	?
COc1ccc(OC)c(NC(=O)COCc2cc(-c3ccc(F)cc3)on2)c1	i	nt	i	nt
COc1ccc2[nH]c3c(c2c1)CCN1C(=O)N([C@@H](C)C(=O)NCCc2ccc(F)cc2)C(=O)[C@]31C	?	-3.7%	11.6µM*	-0.7%
CCC(C)NC(=O)c1ccc(COc2ccccc2Cl)cc1 (stereo not drawn)	20.6µM*	-10.1%	i	-25.5%
CCCN(CC1CC1)c1nc(C)nc(Nc2c(Cl)cc(Cl)cc2Cl)c1Cl	i	-0.4%	i	-10.6%
COc1ccccc1CC1(C)C(=O)Nc2c(Cl)cccc21 (stereo not drawn)	i	-0.5%	i	0.0%
O=C(N[C@@H](Cc1ccccc1)C(=O)NC1CCCCCC1)c1ccco1	5.17µM*	-20.1%	?	-20.5%
COc1ccc(-c2csc(N(CCCN(C)C)C(=O)c3ccc(C(C)(C)C)cc3)n2)cc1	?	?	?	16.4µM*
O=C(Nc1ccccc1Cc1ccccc1)c1ccccc1NS(=O)(=O)c1ccc(Cl)s1	2.59µM*	16.4µM*	?	?
COCc1c(C(=O)N2CCN(c3ccccc3C)CC2)oc2ccccc12	20.6µM*	-4.9%	i	5.8%
O=c1c2ccccc2nc(-c2ccc(Cl)cc2)n1CCCOc1ccccc1F	i	nt	i	nt
Cn1c(O)c(/C=N/NC(=O)c2cc3ccccc3cc2O)c2ccccc21	i	16.4µM*	?	?
CC1CCc2c(sc(NC(=O)CSc3ncn[nH]3)c2C#N)C1 (stereo not drawn)	i	-26.3%	?	?
COc1ccc(C)cc1-n1nnnc1SCC(=O)Nc1cc(C)on1	i	-1.4%	i	-1.3%
SMILES	KB-V1 MDR tox	HT1080NT lethal	KB-3-1 tox	HT1080 IDH1KD tx
CCOc1ccc(C(=O)N2CCC(c3nnc(-c4ccccc4OC)o3)CC2)cc1	i	nt	i	nt
COc1ccccc1-n1ccnc(SCC(=O)NCc2ccccc2Cl)c1=O	20.6µM*	-4.6%	i	-7.6%
Cc1ccc(S(=O)(=O)Nc2ncnc3sc(C)c(C)c23)cc1	3.66µM*	-1.7%	?	4.9%
N#Cc1c(-c2ccc(Cl)cc2)n(O)c2ccccc12	3.66µM*	10.3µM*	7.31µM*	14.6µM*
COc1ccc(C)cc1S(=O)(=O)N(C)CC(=O)NC1CC1	i	2.2%	i	14.8%
COC(=O)C1CCN(c2csc3ccc(Cl)cc3c2=O)CC1	i	nt	i	nt
COc1ccc(C2C(=O)N(C3CCCCC3)CC(=O)N2C2CCCC2)cc1 (stereo not drawn)	2.59µM*	6.3%	i	-16.4%
Cc1nc(N2CCN(C(=O)c3ccco3)CC2)c2c3c(sc2n1)CCC3	8.2µM*	-28.8%	?	-29.2%
COC(=O)c1c(NC(=O)CSc2ncn[nH]2)sc(C)c1C	20.6µM*	0.2%	i	-10.0%
COc1cccc(NC(=O)c2cc(-c3ccco3)nc3ccccc23)c1	?	0.0%	i	-1.5%
N#Cc1ccc(NC(=O)COCc2cc(-c3ccc4c(c3)OCO4)on2)cc1	i	nt	i	nt
CCC1CCCCN1S(=O)(=O)c1ccc(C(=O)Nc2nnc(C3CC3)o2)cc1 (stereo not drawn)	?	-27.8%	?	?
COc1cccc(CNC(=O)C2CCN(S(=O)(=O)c3ccccc3)CC2)c1	20.6µM*	15.1%	i	8.9%
C=CCC[C@@H](Cc1ccc(F)cc1)C(=O)OC[C@@H]1CCCN1C(=O)[C@@H](CC=C)CC(=O)N[C@@H](CO)Cc1ccccc1	i	-25.7%	16.4µM*	-1.0%
S=C(NCCc1ccccc1)N1CCN(C(=S)NCCc2ccccc2)CC1	i	-0.4%	i	1.4%
O=C(NCc1ccccc1)C1C(c2ccc3c(c2)OCO3)=Nc2ccccc2N1C(=O)c1ccco1 (stereo not drawn)	?	13µM*	7.31µM*	8.2µM*
O=C(Nc1cccc(C(F)(F)F)c1)c1cc2nc(-c3ccc4c(c3)OCO4)cc(C(F)(F)F)n2n1	i	nt	i	nt
COc1ccc(CNc2nc3ccccc3n2CCN2CCCCC2)cc1	i	-18.0%	i	-20.8%
COc1cc(C(=O)OCC(=O)Nc2ccc(SC(F)F)cc2)cc(OC)c1OC	14.6µM*	-7.3%	i	1.4%
COc1ccccc1NC(=O)Nc1ccc(-n2ccc(C(F)(F)F)n2)cc1	?	-26.5%	?	-23.4%
Cc1ccc2[nH]cc(/C=C/c3cc[n+](C)cc3)c2c1	i	?	0.92µM*	?
CC(C)(C)C1CCc2c(sc(NC(=O)CSc3ncn[nH]3)c2C#N)C1 (stereo not drawn)	16.4µM*	11.2µM*	?	11.2µM*
COc1ccc(C)cc1S(=O)(=O)Nc1cccc(-c2ccc(N3CCCC3)nn2)c1	i	nt	i	nt
CCCc1cnc2c(c1SCc1cccc(F)c1)c(=O)n(C)c(=O)n2C	i	nt	i	nt
COc1cc(NC(=O)c2cc(Cl)c(OC)c(Cl)c2)ccc1NC(=O)c1cc2ccccc2o1	i	nt	i	nt
COc1ccc(CNC(=O)C(OC(=O)c2ccco2)c2ccc(F)cc2)cc1 (stereo not drawn)	?	10.8%	i	9.8%
CCOc1ccc(Nc2c(S(=O)(=O)c3ccc(Cl)cc3)cnc3ccc(OC)cc23)cc1	i	nt	i	nt
Cc1ccc(CNC(=O)Cn2c(=O)n(-c3ccc(C)cc3)c(=O)c3c2c2cc(C)ccc2n3C)cc1	i	nt	i	nt
COc1ccc2[nH]c(C)cc(=O)c2c1	i	11.6%	i	12.8%
